# Several values for one entry are separate records, joined by “and”; a condition that tells them apart may be missing. Identical values can stand only once. Inconclusive results are not listed. A call without a number means that no potency is given here. Where a structure was tested more than once in an assay, its records may differ in their call. Values without a mark were called inactive. Activity calls are given as the source filed them. Calls come from the whole dose curve; as a rule, active = well fitted curve in the direction sought with a large enough effect; inconclusive = small, poorly fitted or top-dose-only effect, or another doubt; inactive = no such curve, though single readings can be large; an effect the other way counts as inactive or inconclusive.
# Columns and labels:
# [1] = qHTS of pediatric cancer cell lines to identify multiple opportunities for drug repurposing: Primary screen for NB-EBc1 cells (AID 1347095); note: potency is the fitted concentration of half-maximal effect
# In short: (§1)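 500-1,000 cells/well; 5 h pre-incubation 37 °C/5% CO2; compound pinned; 48 h; CellTiter-Glo, 15 min RT; luminescence. MIPE 11-pt from 0.78 nM, NPC 8-pt from 0.59 nM final. Bortezomib 2.3 µM final as positive control.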
# [2] = qHTS of pediatric cancer cell lines to identify multiple opportunities for drug repurposing: Primary screen for U-2 OS cells (AID 1347096); note: nearly all actives have a fitted effect of over 50% in size; note: potency is the fitted concentration of half-maximal effect
# In short: (§2)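 Viability after 48 h compound treatment at 37C, 500-1,000 cells/well, read as ATP luminescence with CellTiter-Glo. Primary screens used 11-point (MIPE, 0.78 nM-46 µM) or 8-point (NPC, 0.59 nM-46 µM) final concentrations; follow-up screens used 11-point dilutions.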
# [3] = qHTS of pediatric cancer cell lines to identify multiple opportunities for drug repurposing: Primary screen for Saos-2 cells (AID 1347097); note: nearly all actives have a fitted effect of over 40% in size; note: potency is the fitted concentration of half-maximal effect
# In short: as §1
# [4] = qHTS of pediatric cancer cell lines to identify multiple opportunities for drug repurposing: Primary screen for SK-N-SH cells (AID 1347098); note: nearly all actives have a fitted effect of over 65% in size; note: potency is the fitted concentration of half-maximal effect;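 for activity change, negative = cytotoxic: DMSO served as neutral control and bortezomib at 2.3 µM as positive control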
# In short: (§3)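 Cells (500-1,000/well) rested 5 h, then received compounds for 48 h; metabolically active cells were measured by CellTiter-Glo luminescence. Final concentrations spanned up to 46 µM (MIPE, 11-point) or 0.59 nM-46 µM (NPC, 8-point) in primary screens, 11-point in follow-ups.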
# [5] = qHTS of pediatric cancer cell lines to identify multiple opportunities for drug repurposing: Primary screen for NB1643 cells (AID 1347099); note: nearly all actives have a fitted effect of over 50% in size; note: potency is the fitted concentration of half-maximal effect
# In short: as §1
# [6] = qHTS of pediatric cancer cell lines to identify multiple opportunities for drug repurposing: Primary screen for LAN-5 cells (AID 1347100); note: potency is the fitted concentration of half-maximal effect
# In short: as §2
# [7] = qHTS of pediatric cancer cell lines to identify multiple opportunities for drug repurposing: Primary screen for BT-12 cells (AID 1347101); note: nearly all actives have a fitted effect of over 25% in size; note: potency is the fitted concentration of half-maximal effect
# In short: as §3
# [8] = qHTS of pediatric cancer cell lines to identify multiple opportunities for drug repurposing: Primary screen for OHS-50 cells (AID 1347103); note: nearly all actives have a fitted effect of over 40% in size; note: potency is the fitted concentration of half-maximal effect
# In short: as §3
# [9] = qHTS of pediatric cancer cell lines to identify multiple opportunities for drug repurposing: Primary screen for RD cells (AID 1347104); note: nearly all actives have a fitted effect of over 55% in size; note: potency is the fitted concentration of half-maximal effect
# In short: as §1
# [10] = qHTS of pediatric cancer cell lines to identify multiple opportunities for drug repurposing: Primary screen for MG 63 (6-TG R) cells (AID 1347105); note: nearly all actives have a fitted effect of over 50% in size; note: potency is the fitted concentration of half-maximal effect
# In short: as §1
# [11] = qHTS of pediatric cancer cell lines to identify multiple opportunities for drug repurposing: Primary screen for Rh18 cells (AID 1347102); note: nearly all actives have a fitted effect of over 65% in size
# In short: as §2
# [12] = qHTS of pediatric cancer cell lines to identify multiple opportunities for drug repurposing: Primary screen for control Hh wild type fibroblast cells (AID 1347106);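 note: series mostly up to about 46 µM; a drop in luminescence marks cytotoxicity and a rise apparent proliferation; nearly all actives have a fitted effect of over 55% in size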
# In short: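 Cells (500-1,000/well) in growth media were settled 5 h at 37 degrees C, then given compounds for 48 h. Viability was read as CellTiter-Glo luminescence. Primary runs used MIPE at 11 points (0.78 nM-46 µM) and NPC at 8 points (0.59 nM-46 µM); follow-ups used 11 points.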
# [13] = qHTS of pediatric cancer cell lines to identify multiple opportunities for drug repurposing: Primary screen for Rh30 cells (AID 1347107); note: series mostly up to about 46 µM; nearly all actives have a fitted effect of over 75% in size
# In short: as §2
# [14] = qHTS of pediatric cancer cell lines to identify multiple opportunities for drug repurposing: Primary screen for Rh41 cells (AID 1347108);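 note: series mostly up to about 46 µM; luminescence drop marks cytotoxic hits; nearly all actives have a fitted effect of over 70% in size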
# In short: as §1
# [15] = qHTS of pediatric cancer cell lines to identify multiple opportunities for drug repurposing: Confirmatory screen for NB1643 cells (AID 1347109); note: nearly all actives have a fitted effect of over 45% in size
# In short: as §2
# [16] = qHTS of pediatric cancer cell lines to identify multiple opportunities for drug repurposing: Confirmatory screen for A673 cells (AID 1347110);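 note: cells exposed to compound for 48 h before the viability read; nearly all actives have a fitted effect of over 65% in size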
# In short: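 Forty-eight-hour viability assay. Follow-up compounds ran at 11-point dilutions; positive control bortezomib at 2.3 uM final, neutral control DMSO.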
# [17] = qHTS of pediatric cancer cell lines to identify multiple opportunities for drug repurposing: Confirmatory screen for DAOY cells (AID 1347114); note: nearly all actives have a fitted effect of over 65% in size
# In short: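 Viability measured as metabolically active cells via CellTiter-Glo luminescence following 48 hours of compound exposure, 11-point dilutions in confirmatory testing. 500-1,000 cells/well plated 5 hours before dosing; controls were DMSO and 2.3 µM bortezomib.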
# [18] = qHTS of pediatric cancer cell lines to identify multiple opportunities for drug repurposing: Confirmatory screen for NB-EBc1 cells (AID 1347115);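 note: cells exposed to compound for 48 h before the viability read; nearly all actives have a fitted effect of over 45% in size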
# In short: as §2
smiles,measurement,setting,value
O=C(NOCC1CC1)c1ccc(F)c(F)c1Nc1ccc(I)cc1Cl,Potency,[1],15 µM (active) and 8.33 µM (active)
same,Potency,[2],18.7 µM (active)
same,Potency,[3],10.6 µM (active) and 16.6 µM (active)
same,Potency,[4],19.4 µM (active)
same,Potency,[5],16.6 µM (active)
same,Potency,[6],16.8 µM (active) and 16.6 µM (active)
same,Potency,[7],27.6 µM (active) and 24.3 µM (active)
same,Potency,[8],19.3 µM (active)
same,Potency,[9],9.44 µM (active) and 5.26 µM (active)
same,Potency,[10],26.6 µM (active) and 11.8 µM (active)
CC1Cc2ccccc2N1NC(=O)c1ccc(Cl)c(S(N)(=O)=O)c1 (configuration not stated),Potency,[1],inactive
same,Potency,[2],inactive
same,Potency,[3],inactive
same,Potency,[4],inactive
same,Potency,[5],inactive
same,Potency,[6],inactive
same,Potency,[7],inactive
same,Potency,[11],inactive
same,Potency,[8],inactive
same,Potency,[9],inactive
same,Potency,[10],inactive
same,Potency,[12],inactive
same,Potency,[13],inactive
same,Potency,[14],inactive
CN(c1nccc(=O)[nH]1)C1CCN(c2nc3ccccc3n2Cc2ccc(F)cc2)CC1,Potency,[1],inactive
same,Potency,[2],inactive
same,Potency,[3],inactive
same,Potency,[4],inactive
same,Potency,[7],inactive
same,Potency,[11],inactive
same,Potency,[9],inactive
same,Potency,[10],inactive
same,Potency,[13],inactive
same,Potency,[14],inactive
CC(C)(S)[C@@H](N)C(=O)O,Potency,[1],inactive
same,Potency,[2],inactive
same,Potency,[3],inactive
same,Potency,[4],inactive
same,Potency,[5],inactive
same,Potency,[6],inactive
same,Potency,[11],inactive
same,Potency,[8],inactive
same,Potency,[9],inactive
same,Potency,[10],inactive
same,Potency,[13],inactive
same,Potency,[14],inactive
COc1c2occc2cc2ccc(=O)oc12,Potency,[1],inactive
same,Potency,[2],inactive
same,Potency,[3],inactive
same,Potency,[4],inactive
same,Potency,[5],inactive
same,Potency,[6],inactive
same,Potency,[7],inactive
same,Potency,[11],inactive
same,Potency,[8],inactive
same,Potency,[9],inactive
same,Potency,[10],inactive
same,Potency,[12],inactive
same,Potency,[13],inactive
same,Potency,[14],inactive
O=C(O)c1cc(=O)c2c(OCC(O)COc3cccc4oc(C(=O)O)cc(=O)c34)cccc2o1,Potency,[1],inactive
same,Potency,[2],inactive
same,Potency,[3],inactive
same,Potency,[4],inactive
same,Potency,[5],inactive
same,Potency,[6],inactive
same,Potency,[7],inactive
same,Potency,[11],inactive
same,Potency,[8],inactive
same,Potency,[9],inactive
same,Potency,[10],inactive
same,Potency,[12],inactive
same,Potency,[13],inactive
same,Potency,[14],inactive
CCC[C@@H]1C[C@@H](C(=O)N[C@@H]([C@H]2O[C@H](SC)[C@H](O)[C@@H](O)[C@H]2O)[C@@H](C)O)N(C)C1,Potency,[1],inactive
same,Potency,[2],inactive
same,Potency,[3],inactive
same,Potency,[4],inactive
same,Potency,[5],inactive
same,Potency,[6],inactive
same,Potency,[7],inactive
same,Potency,[11],inactive
same,Potency,[8],inactive
same,Potency,[9],inactive
same,Potency,[10],inactive
same,Potency,[13],inactive
same,Potency,[14],inactive
CCN(CCO)CCCC(C)Nc1ccnc2cc(Cl)ccc12 (configuration not stated),Potency,[1],1.18 µM (active)
same,"activity change, negative = cytotoxic",[1],13.9% [at 4.84 µM]
same,Potency,[2],inactive
same,Potency,[3],inactive
same,"activity change, negative = cytotoxic",[5],19.4% [at 4.84 µM]
same,Potency,[6],3.72 µM (active)
same,"activity change, negative = cytotoxic",[6],22.8% [at 4.84 µM]
same,Potency,[11],inactive
same,"activity change, negative = cytotoxic",[8],-4.93% [at 6.18 µM]
same,"activity change, negative = cytotoxic",[9],5.84% [at 4.84 µM]
same,"activity change, negative = cytotoxic",[10],6.76% [at 4.84 µM]
same,Potency,[12],inactive
same,Potency,[13],inactive
same,Potency,[14],inactive
same,Potency,[15],inactive
same,Potency,[16],inactive
same,Potency,[17],inactive
same,Potency,[18],inactive
COCCCOc1ccnc(CS(=O)c2nc3ccccc3[nH]2)c1C (configuration not stated),Potency,[1],inactive
same,Potency,[2],inactive
same,Potency,[3],inactive
same,Potency,[4],inactive
same,Potency,[5],inactive
same,Potency,[6],inactive
same,Potency,[7],inactive
same,Potency,[11],inactive
same,Potency,[8],inactive
same,Potency,[9],inactive
same,Potency,[10],inactive
same,Potency,[13],inactive
same,Potency,[14],inactive
Cc1ccc(C)c(OCCCC(C)(C)C(=O)O)c1,Potency,[1],inactive
same,Potency,[2],inactive
same,Potency,[3],inactive
same,Potency,[4],inactive
same,Potency,[6],inactive
same,Potency,[11],inactive
same,Potency,[8],inactive
same,Potency,[9],inactive
same,Potency,[10],inactive
same,Potency,[12],inactive
same,Potency,[13],inactive
same,Potency,[14],inactive
O=C(O)c1cccc(-c2noc(-c3ccccc3F)n2)c1,Potency,[1],inactive
same,Potency,[2],inactive
same,Potency,[3],inactive
same,Potency,[4],inactive
same,Potency,[6],inactive
same,Potency,[7],inactive
same,Potency,[11],inactive
same,Potency,[8],inactive
same,Potency,[9],inactive
same,Potency,[10],inactive
same,Potency,[12],inactive
same,Potency,[13],inactive
CN(C)CCc1c[nH]c2ccc(Cn3cncn3)cc12,Potency,[1],inactive
same,Potency,[2],inactive
same,Potency,[3],11.8 µM (active)
same,Potency,[4],inactive
same,Potency,[5],inactive
same,Potency,[6],inactive
same,Potency,[11],inactive
same,Potency,[8],inactive
same,Potency,[9],inactive
same,Potency,[12],inactive
same,Potency,[13],inactive
same,Potency,[14],inactive
CC(=O)NC[C@H]1CN(c2ccc(N3CCOCC3)c(F)c2)C(=O)O1,Potency,[1],inactive
same,Potency,[2],inactive
same,Potency,[3],inactive
same,Potency,[5],inactive
same,Potency,[6],inactive
same,Potency,[11],inactive
same,Potency,[8],inactive
same,Potency,[9],inactive
same,Potency,[10],inactive
same,Potency,[12],inactive
same,Potency,[13],inactive
same,Potency,[14],inactive
CN(C)CCCC1(c2ccc(F)cc2)OCc2cc(C#N)ccc21 (configuration not stated),Potency,[1],inactive
same,Potency,[2],inactive
same,Potency,[5],16.6 µM (active)
same,Potency,[6],inactive
same,Potency,[7],inactive
same,Potency,[11],inactive
same,Potency,[8],inactive
same,Potency,[9],29.6 µM (active)
same,Potency,[10],inactive
same,Potency,[12],inactive
same,Potency,[13],inactive
COc1cc2nc(N3CCN(C(=O)C4CCCO4)CC3)nc(N)c2cc1OC (configuration not stated),Potency,[1],inactive
same,Potency,[2],inactive
same,Potency,[3],inactive
same,Potency,[5],inactive
same,Potency,[6],inactive
same,Potency,[11],inactive
same,Potency,[8],inactive
same,Potency,[9],inactive
same,Potency,[10],inactive
same,Potency,[12],inactive
same,Potency,[13],inactive
same,Potency,[14],inactive
CC(=O)Nc1ccc(O)cc1,Potency,[1],inactive
same,Potency,[2],inactive
same,Potency,[3],inactive
same,Potency,[5],inactive
same,Potency,[6],inactive
same,Potency,[11],inactive
same,Potency,[8],inactive
same,Potency,[9],inactive
same,Potency,[10],inactive
same,Potency,[12],inactive
same,Potency,[13],inactive
same,Potency,[14],inactive
C[C@@H](N)C1CCC(C(=O)Nc2ccncc2)CC1 (some centres not stated),Potency,[1],inactive
same,Potency,[2],inactive
same,Potency,[5],inactive
same,Potency,[6],inactive
same,Potency,[7],inactive
same,Potency,[11],inactive
same,Potency,[8],inactive
same,Potency,[9],inactive
same,Potency,[10],inactive
same,Potency,[13],inactive
same,Potency,[14],inactive

# Reference: PubChem BioAssay (NCATS)
